Results taken from PubChem BioAssay AID489042 (NMMLSC, 2010).
A number with no mark means an inactive call. Active and inactive are the calls of the source. No stated cut-off is given here; in the data, active means inhibition score above about 11; inactive means the rest.

Experiment: S. cerevisiae short- and long-term growth effects – BY4741, OD595, 24 h, dose response (AID 489042)
Conditions: flow cytometer event count, 7 d (AID 449753), hits give high values

| SMILES | inhibition score |
| --- | --- |
| C=CCOn1c(=O)c(-c2cccs2)[n+]([O-])c2ccccc21 | 0 |
| O=C(Nc1cccc(Cl)c1)Nc1ccc2nccnc2c1 | 0 |
| O=C(/C=C/c1cccs1)NC(=S)NNC(=O)Cc1cccs1 | 11 (active) |
| CCN(CC)C(=O)CSc1nnc(-c2cccc(OC)c2)o1 | 0 |
| CCCCCNC(=O)C(=O)C1C(=O)Nc2ccccc21 (centres undefined) | 0 |
| C=CCSc1nnc(-c2ccc([N+](=O)[O-])cc2)o1 | 0 |
| O=C(Nc1ccc2nc3ccccc3nc2c1)c1ccc(Br)cc1 | 0 |
| C[C@@]12C(=O)OC(=O)[C@]1(C)C1CCC2O1 | 11 (active) |
| CC(C)OC(=O)CSc1nnc(-c2ccc(Cl)cc2Cl)o1 | 0 |
| CC(C)CSc1nnc2c3ccccc3n(C)c2n1 | 0 |
| O=C1c2c(O)ccc(O)c2C(=O)c2c(NCCNCCO)ccc(NCCNCCO)c21 | 0 |
| FC(F)(F)c1nc2cc3nc4ccccc4[nH]c3cc2n1 | 0 |
| CNC(=O)c1cccc2nc3ccccc3nc12 | 0 |
| N#CCc1nn(-c2ccccc2)c2ncnc(N)c12 | 0 |
| Cc1ccc(-c2nn(C(C)(C)C)c3ncnc(N)c23)cc1 | 0 |
| O=C(Nc1ccc2nc3ccccc3nc2c1)c1ccccc1 | 0 |
| CC(C)OC(=O)c1ccc2nc3ccccc3nc2c1 | 0 |
| COc1ccc2c(c1)c1nnc(SC)nc1n2C | 0 |
| CN(C)CCNc1ncnc2c1cnn2-c1ccc(Cl)cc1 | 0 |
| CC(=O)[C@@]1(O)CCC2C3CC[C@H]4C[C@@H](O)CC[C@]4(C)C3CC[C@@]21C (some centres undefined) | 0 |
| COc1cccc2nc3cc(C)c(C)cc3nc12 | 0 |
| CC(C)(C)n1nc(-c2ccc(F)cc2)c2c(N)ncnc21 | 0 |
| O=C(CN1CCN(c2ccccn2)CC1)Nc1ccccc1F | 0 |
| COc1ccc2nc3ccccc3nc2c1 | 0 |
| O=C(c1cccc2nc3ccccc3nc12)N1CCOCC1 | 0 |
| Cc1ccccc1NC(=O)c1cccc2nc3ccccc3nc12 | 0 |
| N#CC(c1nc2ccccc2nc1N1CCCC1)S(=O)(=O)c1ccccc1 (centres undefined) | 0 |
| CSc1nnc(-c2ccc([N+](=O)[O-])cc2)o1 | 0 |
| COc1ccc2nc3ccccc3[n+]([O-])c2c1 | 0 |
